# Assay outcomes (PubChem BioAssay)
# RN4220 kill: S. aureus RN4220 growth inhibition | AID 1259311 | OD600, 16 h | inhibition, % (concentration not given with the values) | 0.33% of 330,000 active; in the data active = inhibition above about 85%;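 note: plate controls were untreated cells for no effect and reference antibiotic for full effect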
# CCHF vOTU inh-1: CCHFV vOTU protease inhibition. Pep-AMC fluorescence. inhibition, % at 11.5 µM. 0.55% of 370,000 active. AID 651958; note: 0% = vehicle wells with enzyme and 100% = no enzyme wells
# Sa ugtP lethal: growth inhibition of S. aureus ugtP deletion strain | AID 1259309 | S. aureus RN4220 ugtP deletion, OD600 growth, 16 h | 0.54% of 330,000 active | growth inhibition, % (no concentration beside the values); in the data active = growth inhibition above about 68%;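 note: plate controls were untreated wells for no effect and antibiotic for full effect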
# BJeLR viability: kills HRASV12-expressing BJeLR cells | BJeLR (HRASV12) viability, CellTiter-Glo ATP luminescence, 48 h | inhibition, % (concentration not given with the values) | 0.17% of 300,000 active; in the data active = inhibition above about 50%
# RecA intein inh: blocks M. tuberculosis RecA intein splicing; P9WHJ3; cell-free RecA intein splicing, fluorescence; inhibition, % (concentration not given with the values); 0.75% of 290,000 active; AID 2221; in the data active = inhibition above about 30%;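 note: 0% = vehicle wells and 100% = reference inhibitor control wells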
# Mtb hypoxia rep: reduces hypoxia-regulated biosensor signal in M. tuberculosis | M. tuberculosis hypoxia-regulated fluorescent reporter, fluorescence | fluorescence inhibition, % (test concentration not listed) | 0.1% of 300,000 active | AID 1159583; in the data active = fluorescence inhibition mostly above about 23%, no sharp cut-off; inactive = mostly below about 17%
# CCHF vOTU inh-2: CCHFV vOTU protease inhibition, confirmation; 17% of 1,900 active; shares compounds with CCHF vOTU inh-1; AID 686976; inhibition, % at 11.5 µM; Recombinant CCHFV vOTU, Pep-AMC fluorescence
# An asterisk follows results filed as active; · = no result shown. The list is not random: actives were taken first. Their share in the collection is about 1.6%. Cut-off read from the data, not from the text of the source, unless noted: active = inhibition above about 30%; inactive = the rest.
SMILES,RN4220 kill,CCHF vOTU inh-1,Sa ugtP lethal,BJeLR viability,RecA intein inh,Mtb hypoxia rep,CCHF vOTU inh-2
COc1ccccc1C1C(=C(O)c2ccccc2)C(=O)C(=O)N1CCO (configuration not stated),1,·,-1,·,·,14,·
CC(C)(C)N1C(=O)C2C(c3ccc(Br)cc3)N3C(=O)N(c4cccc(Cl)c4)C(=O)[C@@]3(Cc3ccccc3)C2C1=O (some centres not stated),3,·,-41,·,·,4,·
CCOc1ccc(NC(=S)NC(=O)/C=C/c2ccc(Br)cc2)c([N+](=O)[O-])c1,6,-3,2,-12,-1,14,·
C#CCNC(=O)C1=CC(C2CCCCC2)C(CCCO)C(OCC)O1 (configuration not stated),4,·,3,·,·,4,·
CC(C)C[C@H](NC(=O)c1[nH]cnc1C(=O)N[C@@H](Cc1ccccc1)C(=O)OCc1ccccc1)C(=O)OC(C)(C)C,·,30*,·,8,1,·,18
O=C(O)c1ccc(Cl)c(S(=O)(=O)N(Cc2ccccc2)c2ccc(Cl)cc2)c1,16,31*,16,-7,11,-8,14
Oc1c(CN2CCCCC2)cc(Br)c2cccnc12,12,70*,-23,6,0,-1,-7
CCCCCCCCCCCCCCCC[n+]1cccc2ccccc21,99*,44*,97*,·,·,10,70*
Cc1c(C(=O)NN)[nH]c2ccc([N+](=O)[O-])cc12,-6,6,-5,2,-1,12,·
CCOC(=O)C1C2COc3ccc(Cl)cc3C2N2C(=O)CN(Cc3ccc(C)cc3)C(=O)[C@@]12C (some centres not stated),1,·,-28,·,·,-7,·
O=C(COc1ccc(NC(=O)c2ccccc2)cc1)c1ccccc1,5,31*,18,-1,-2,-10,-13
COc1ccc(OC)c(C=c2sc3nc(-c4cccs4)nn3c2=O)c1,4,·,-4,·,·,-2,·
C#CCOCCOCCOCCNc1nc(N2CCN(C(=O)C(C)n3cc(CCCN=C(N)N)nn3)CC2)nc(N2CCN(C(=O)C(C)n3cc(CCCN=C(N)N)nn3)CC2)n1 (configuration not stated),3,·,3,·,·,11,·
CC1=C(C(=O)N(C(C)C)C(C)C)CC(CC(=O)NCCCCc2ccccc2)C(=O)N1Cc1ccc(C(C)(C)C)cc1 (configuration not stated),·,35*,·,·,·,·,16
O=C(Nc1ccccc1)C1=CC(c2ccc(C(F)(F)F)cc2)CC(OCCCCO)O1 (configuration not stated),4,·,3,·,·,13,·
CCn1c2ccccc2c2cc(CN3CCN(C(=O)c4ccco4)CC3)ccc21,9,6,-20,-3,13,·,·
CCS(=O)(=O)C1=NSC2=NC(=O)/C(=C\c3ccc(OC(=O)c4ccco4)c(OC)c3)C(=N)N21,2,17,-2,-13,27,-4,·
CC(C)CCCCCCCCc1cccc(O)c1C(=O)O,·,43*,·,·,·,·,25
O=C(NN=Cc1cccnc1)c1ccc(Cl)cc1Cl,4,·,6,·,·,10,·
CCN1C(=O)C2C(c3ccc(-c4cccc(Cl)c4)c(OC)c3)N[C@@](C)(C(=O)OC)C2C1=O (some centres not stated),2,·,7,·,·,1,·
CCCCC[C@@H](C)N1C[C@H](COCc2ccccc2)Oc2cc(N3CCC[C@@H]3CO)ccc2S1(=O)=O,·,33*,·,·,·,·,17
O=C(O)CCCNc1cc(N2CCN(C(=O)c3ccco3)CC2)c2noc3c2c1C(=O)c1ccccc1-3,·,32*,·,2,-6,·,81*
CN(C)CCCNC(=O)C=Cc1ccc2c(c1)OCO2,3,·,-2,·,·,6,·
Cc1cccc2nc(-c3ccco3)c(Nc3ccccc3)n12,1,-106,5,6,0,8,·
CSC1=N/C(=C\c2ccc(C)o2)C(=O)S1,4,30*,16,-1,-4,11,-8
SMILES,RN4220 kill,CCHF vOTU inh-1,Sa ugtP lethal,BJeLR viability,RecA intein inh,Mtb hypoxia rep,CCHF vOTU inh-2
O=C(O)CC/C(=C\c1ccc(N2CCCC2)c([N+](=O)[O-])c1)c1nc2ccccc2s1,24,33*,25,2,7,7,10
CC1CN(Cc2ccccc2)C(=S)N(c2ccccc2)C1=O (configuration not stated),5,32*,2,·,·,10,-17
O=C1NC(=S)S/C1=C\c1cc(Cl)cc(Cl)c1O,70,30*,74,·,·,24,23
CCN(c1ccc(OC)cc1)S(=O)(=O)c1cc(-c2cc(C)no2)ccc1OC,7,31*,-4,-1,6,-1,-18
Cc1cccc(NC(=O)C23CCC(C)(C(=NO)C2)C3(C)C)c1 (configuration not stated),8,·,-5,·,·,-2,·
CCOC(=O)CC1(C)Oc2ccccc2N1S(=O)(=O)c1ccc(C)cc1 (configuration not stated),·,30*,·,·,·,·,-23
CC(=O)N1c2ccccc2C(C)C1C (configuration not stated),4,·,5,·,·,8,·
CC(=O)c1ccc(NC=CC(=O)c2ccc(C)cc2)cc1,5,·,-2,·,·,-1,·
CCN1/C(=C/c2cccc[n+]2C)Sc2ccc(OC)cc21,·,3,·,7,1,·,·
CN1c2ccccc2C(O)=C(C(=S)Nc2ccc(Cl)cc2)S1(=O)=O,50,31*,16,-6,6,1,6
Nc1c2c(=O)[nH]c(O)cc2nn1-c1ccccc1,0,63*,8,·,·,20,-11
O=c1cc(C(F)(F)F)nc(SCc2cccc3ccccc23)[nH]1,74,31*,75,-7,5,11,9
Cc1[nH]c2ccccc2c1/C=N/Nc1nncn1N,·,113*,·,·,14,·,-1
CCn1c(=O)c(C(=O)NNC(=O)c2ccc(Cl)cc2Cl)c(O)c2ccccc21,46,-8,18,-1,-3,0,·
COCCNC(=S)Nc1ccc2nsnc2c1,·,100*,·,4,3,·,-15
CCOc1ccc(NC2=C(OC)C(=O)c3ccccc3C2=O)cc1,16,62*,4,4,0,-6,10
CCc1nc2c(OCC(=O)C(C)(C)C)cccn2c1N(C=O)CC(=O)N(C)C,·,-3,·,·,·,·,·
CS(=O)(=O)c1ccc(N2CCN(S(=O)(=O)c3cccs3)CC2)c([N+](=O)[O-])c1,4,35*,1,·,·,-1,-18
CC(=O)N1N=C(c2ccco2)CC1c1cccs1 (configuration not stated),5,-11,7,-6,1,11,·
